This is part of a sample that, as a whole, favours compounds with a hit. Of some 79,000 tested, about 15% had one in any assay. Unmarked numbers belong to inactive results. Activity calls are given as the source filed them. No stated cut-off is given here; in the data, active means growth inhibition above about 70%; inactive means the rest.

Assay [1] in a line: NCI Yeast Anticancer Drug Screen. Data for the rad50 strain (AID 155).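 Further: 0% = growth of vehicle-only cultures of the same strain.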 As to conditions: S. cerevisiae rad50 strain growth inhibition, hits give high values. The essentials:
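Yeast carrying a defined DNA repair defect were exposed to test compounds, and growth was compared with vehicle-treated controls to give percent inhibition.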

A short description of assay [2]: NCI Yeast Anticancer Drug Screen. Data for the mec2-1 strain (AID 157). The conditions noted are these: S. cerevisiae mec2-1 strain, hits give high values. The essentials: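 Using mec2-1 yeast: add compound, measure growth, express inhibition versus vehicle-treated cultures.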
Assay [3] in a line: NCI Yeast Anticancer Drug Screen. Data for the sgs1 mgt1 strain (AID 161).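 Further: 0% = growth of cultures given vehicle only.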 As to conditions: S. cerevisiae sgs1 mgt1 strain, hits give high values. The essentials:
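Yeast cells carrying a defined DNA-repair defect were exposed to test compounds. Growth inhibition was measured relative to vehicle-treated controls.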

Assay [4] can be described thus: NCI Yeast Anticancer Drug Screen. Data for the cln2 rad14 strain (AID 165).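 Further: 0% = growth equal to vehicle treated cultures.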 The conditions noted are these: S. cerevisiae cln2 rad14 strain, hits give high values. The gist of the method:
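Yeast strain cln2 rad14, bearing defects in cell cycle control and DNA repair, serves as the test system; values reflect growth inhibition compared with vehicle.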

Assay [5] can be described thus: NCI Yeast Anticancer Drug Screen. Data for the bub3 strain (AID 167). As to conditions: S. cerevisiae bub3 mutant strain, hits give high values. The essentials:
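Compounds were applied to a genetically altered yeast strain carrying a cell-cycle control defect. Growth inhibition was scored against vehicle-treated controls.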

Assay [6] is described as follows: NCI Yeast Anticancer Drug Screen. Data for the mlh1 rad18 strain (AID 175). As to conditions: S. cerevisiae mlh1 rad18 strain growth inhibition, hits give high values. The gist of the method: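 Steps: expose repair-defective yeast to compound; measure growth; express inhibition against vehicle-treated controls.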
The mark [7] stands for this setting: at 5.0 µM (retest, dose inferred, filed as 0.5).
[8] abbreviates: at 50.0 µM (retest, dose inferred, filed as 5.0).

As to `CCN(CCO)CC1OC(OC)C2OC(C)(C)OC12` (stereo not given), the growth inhibition in assay [1] (setting [7]) is -1%; in assay [1] (setting [8]), 83% (active); in assay [1] (at 50.0 µM), 10%; in assay [2] (setting [7]), 0%; in assay [2] (setting [8]) it was 91% (active); in assay [2] (at 50.0 µM), 2.55%. For the same molecule, the growth inhibition in assay [3] (setting [7]) was -2%; in assay [3] (setting [8]) it was 84% (active); in assay [3] (at 50.0 µM), -0.9%; in assay [4] (setting [7]), -3%; in assay [4] (setting [8]) it was 83% (active); in assay [4] (at 50.0 µM) it was 85.8% (active). The growth inhibition was -2% in assay [5] (setting [7]); 89% (active) in assay [5] (setting [8]); 24.5% in assay [5] (at 50.0 µM); -1% in assay [6] (setting [7]); 90% (active) in assay [6] (setting [8]); 35.7% in assay [6] (at 50.0 µM).
As for `COc1cc(C/C(=C/c2ccc(OC)c3occc23)[N+](=O)[O-])cc(OC)c1OC`, the growth inhibition in assay [1] (setting [7]) is 18%; in assay [1] (setting [8]), 100% (active); in assay [1] (at 50.0 µM), 70.6% (active); in assay [2] (setting [7]), 29%; in assay [2] (setting [8]), 100% (active); in assay [2] (at 50.0 µM), 82.8% (active). The growth inhibition in assay [3] (setting [7]) is 31%; in assay [3] (setting [8]) it was 99% (active); in assay [3] (at 50.0 µM), 82.9% (active); in assay [4] (setting [7]), 4%; in assay [4] (setting [8]), 99% (active); in assay [4] (at 50.0 µM) it was 64.8%. Besides, the growth inhibition in assay [5] (setting [7]) was 12%; in assay [5] (setting [8]), 97% (active); in assay [5] (at 50.0 µM) it was 60.7%; in assay [6] (setting [7]), 23%; in assay [6] (setting [8]) it was 100% (active); in assay [6] (at 50.0 µM) it was 87.2% (active).
Regarding `Cc1cccc(Cl)c1NC(=S)Nc1cccc(C(F)(F)F)c1`, the growth inhibition in assay [1] (setting [7]) is -4%; in assay [1] (setting [8]) it was 2%; in assay [1] (at 50.0 µM), 88.8% (active); in assay [2] (setting [7]), 2%; in assay [2] (setting [8]), 8%; in assay [2] (at 50.0 µM), 89.4% (active). Also, the growth inhibition was 10% in assay [3] (setting [7]); 1% in assay [3] (setting [8]); 92.3% (active) in assay [3] (at 50.0 µM); 24% in assay [4] (setting [7]); 23% in assay [4] (setting [8]); 88.3% (active) in assay [4] (at 50.0 µM). In addition, the growth inhibition in assay [5] (setting [7]) is 20%; in assay [5] (setting [8]), 9%; in assay [5] (at 50.0 µM), 89.6% (active); in assay [6] (setting [7]) it was -21%; in assay [6] (setting [8]) it was 17%; in assay [6] (at 50.0 µM), 86.2% (active).
Turning to `O=c1c(Cl)c(Cl)c(=O)c2sc3cc(Cl)ccc3[nH]c1=2`, the growth inhibition in assay [1] (setting [7]) is 6%; in assay [1] (setting [8]), 51%; in assay [1] (at 50.0 µM), 95.5% (active); in assay [2] (setting [7]) it was 3%; in assay [2] (setting [8]), 27%; in assay [2] (at 50.0 µM), 95% (active). Also, the growth inhibition was -3% in assay [3] (setting [7]); 46% in assay [3] (setting [8]); 88% (active) in assay [3] (at 50.0 µM); 2% in assay [4] (setting [7]); 7% in assay [4] (setting [8]); 95% (active) in assay [4] (at 50.0 µM). Moreover, the growth inhibition in assay [5] (setting [7]) was 6%; in assay [5] (setting [8]), 19%; in assay [5] (at 50.0 µM) it was 95.5% (active); in assay [6] (setting [7]) it was 2%; in assay [6] (setting [8]), 59%; in assay [6] (at 50.0 µM), 96.9% (active).
Consider `COc1ccccc1NC(=O)C1=C(C)NC(C)=C(C(=O)Nc2ccccc2OC)C1c1ccccc1[N+](=O)[O-]`, for which the growth inhibition in assay [1] (setting [7]) is 13%; in assay [1] (setting [8]), 13%; in assay [1] (at 50.0 µM), 68%; in assay [2] (setting [7]), 4%; in assay [2] (setting [8]), 4%; in assay [2] (at 50.0 µM) it was 69.1%. Further, the growth inhibition in assay [3] (setting [7]) was 2%; in assay [3] (setting [8]) it was 2%; in assay [3] (at 50.0 µM), 60.9%; in assay [4] (setting [7]) it was 0%; in assay [4] (setting [8]), 0%; in assay [4] (at 50.0 µM), 12%. For the same molecule, the growth inhibition in assay [5] (setting [7]) was 5%; in assay [5] (setting [8]) it was 5%; in assay [5] (at 50.0 µM), 65.7%; in assay [6] (setting [7]) it was 13%; in assay [6] (setting [8]), 13%; in assay [6] (at 50.0 µM), 48.4%.
Turning to `c1cc2c(cc1CCCCCCCCCCc1ccc3c(c1)CCC3)CCC2`, the growth inhibition was -4% in assay [1] (setting [7]); -5% in assay [1] (setting [8]); 2.75% in assay [1] (at 50.0 µM); -13% in assay [2] (setting [7]); -8% in assay [2] (setting [8]); 3.85% in assay [2] (at 50.0 µM). Further, the growth inhibition in assay [3] (setting [7]) was 9%; in assay [3] (setting [8]) it was 2%; in assay [3] (at 50.0 µM), 3.3%; in assay [4] (setting [7]) it was -4%; in assay [4] (setting [8]), 0%; in assay [4] (at 50.0 µM) it was 79.8% (active). Also, the growth inhibition in assay [5] (setting [7]) is -6%; in assay [5] (setting [8]) it was -2%; in assay [5] (at 50.0 µM) it was 2.95%; in assay [6] (setting [7]), -2%; in assay [6] (setting [8]) it was -38%; in assay [6] (at 50.0 µM) it was 10.6%.
As for `CCc1cccc(CC)c1N=Nc1c(N)nc(N)[nH]c1=O`, the growth inhibition in assay [1] (setting [7]) is -11%; in assay [1] (setting [8]), -6%; in assay [1] (at 50.0 µM) it was -4.8%; in assay [2] (setting [7]) it was -23%; in assay [2] (setting [8]) it was -9%; in assay [2] (at 50.0 µM), -32%. The growth inhibition in assay [3] (setting [7]) is -11%; in assay [3] (setting [8]), 6%; in assay [3] (at 50.0 µM), 39.8%; in assay [4] (setting [7]), 0%; in assay [4] (setting [8]) it was 2%; in assay [4] (at 50.0 µM), -21%. Besides, the growth inhibition in assay [5] (setting [7]) is -2%; in assay [5] (setting [8]), -3%; in assay [5] (at 50.0 µM), -19.8%; in assay [6] (setting [7]) it was 8%; in assay [6] (setting [8]) it was -30%; in assay [6] (at 50.0 µM) it was -11.7%.
Consider `NC(=S)Nc1ccccc1O`, for which the growth inhibition in assay [1] (setting [7]) was 6%; in assay [1] (setting [8]) it was 43%; in assay [1] (at 50.0 µM), 50.5%; in assay [2] (setting [7]) it was -10%; in assay [2] (setting [8]) it was 19%; in assay [2] (at 50.0 µM), 50.9%. Further, the growth inhibition in assay [3] (setting [7]) was 6%; in assay [3] (setting [8]), 15%; in assay [3] (at 50.0 µM), 40.9%; in assay [4] (setting [7]), 0%; in assay [4] (setting [8]) it was 21%; in assay [4] (at 50.0 µM), 8.25%. Besides, the growth inhibition in assay [5] (setting [7]) is 17%; in assay [5] (setting [8]), 72% (active); in assay [5] (at 50.0 µM), 80.3% (active); in assay [6] (setting [7]), 14%; in assay [6] (setting [8]) it was 46%; in assay [6] (at 50.0 µM), 59.2%.
In the case of `COc1ccc(/C=C(/C#N)c2ccccc2)cc1`, the growth inhibition in assay [1] (setting [7]) is 8%; in assay [1] (setting [8]) it was -2%; in assay [1] (at 50.0 µM) it was 67.1%; in assay [2] (setting [7]), 9%; in assay [2] (setting [8]), 27%; in assay [2] (at 50.0 µM) it was 19.6%. The growth inhibition in assay [3] (setting [7]) is 9%; in assay [3] (setting [8]) it was 2%; in assay [3] (at 50.0 µM), 81.5% (active); in assay [4] (setting [7]), 1%; in assay [4] (setting [8]), 4%; in assay [4] (at 50.0 µM) it was 16.4%. Besides, the growth inhibition in assay [5] (setting [7]) is 10%; in assay [5] (setting [8]), 55%; in assay [5] (at 50.0 µM) it was 73.5% (active); in assay [6] (setting [7]), 5%; in assay [6] (setting [8]), 19%; in assay [6] (at 50.0 µM) it was 69%.
Take `ClC/C=C/c1ccccc1`: the growth inhibition was 2% in assay [1] (setting [7]); 31% in assay [1] (setting [8]); 68.8% in assay [1] (at 50.0 µM); -1% in assay [2] (setting [7]); 11% in assay [2] (setting [8]); 16.9% in assay [2] (at 50.0 µM). For the same molecule, the growth inhibition was 3% in assay [3] (setting [7]); 15% in assay [3] (setting [8]); 61% in assay [3] (at 50.0 µM); 6% in assay [4] (setting [7]); 1% in assay [4] (setting [8]); -7.2% in assay [4] (at 50.0 µM). For the same molecule, the growth inhibition is 7% in assay [5] (setting [7]); 20% in assay [5] (setting [8]); 37.1% in assay [5] (at 50.0 µM); 3% in assay [6] (setting [7]); 18% in assay [6] (setting [8]); 62.6% in assay [6] (at 50.0 µM).

(Values after PubChem BioAssay (NCI).)
